Measured values published in PubChem BioAssay (NCATS).
Records with an inconclusive call do not appear. Where a call stands in place of a potency, no number is given. The source made the active and inactive calls. The call rests on the fitted dose curve; in most records, active means well fitted inhibition curve with a large enough effect; inconclusive means small, poorly fitted or top-dose-only effect; inactive means flat fitted curve, though single readings scatter.

target: Voltage-gated inwardly rectifying potassium channel KCNH2 (Homo sapiens) (UniProt Q12809); experiment: qHTS Assay for Small Molecule Inhibitors of the Human hERG Channel Activity (AID 588834); details: U2OS BacMam hERG, FluxOR thallium flux fluorescence; series mostly up to 46.1 µM;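 further: top concentration of the series differs between compounds; lower thallium flux fluorescence means stronger hERG block; nearly all actives have a fitted effect of over 50% in size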
Summary of the method: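 U2OS cells BacMam-transduced with hERG, 2000 cells/well, compound ~10 min at 37 °C before stimulation buffer. FluxOR thallium flux fluorescence read kinetically on FDSS; decrease indicates block; AC50 from Hill fits.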

Voltage-gated inwardly rectifying potassium channel KCNH2 (Homo sapiens), sequence (Q12809 whole entry, looked up): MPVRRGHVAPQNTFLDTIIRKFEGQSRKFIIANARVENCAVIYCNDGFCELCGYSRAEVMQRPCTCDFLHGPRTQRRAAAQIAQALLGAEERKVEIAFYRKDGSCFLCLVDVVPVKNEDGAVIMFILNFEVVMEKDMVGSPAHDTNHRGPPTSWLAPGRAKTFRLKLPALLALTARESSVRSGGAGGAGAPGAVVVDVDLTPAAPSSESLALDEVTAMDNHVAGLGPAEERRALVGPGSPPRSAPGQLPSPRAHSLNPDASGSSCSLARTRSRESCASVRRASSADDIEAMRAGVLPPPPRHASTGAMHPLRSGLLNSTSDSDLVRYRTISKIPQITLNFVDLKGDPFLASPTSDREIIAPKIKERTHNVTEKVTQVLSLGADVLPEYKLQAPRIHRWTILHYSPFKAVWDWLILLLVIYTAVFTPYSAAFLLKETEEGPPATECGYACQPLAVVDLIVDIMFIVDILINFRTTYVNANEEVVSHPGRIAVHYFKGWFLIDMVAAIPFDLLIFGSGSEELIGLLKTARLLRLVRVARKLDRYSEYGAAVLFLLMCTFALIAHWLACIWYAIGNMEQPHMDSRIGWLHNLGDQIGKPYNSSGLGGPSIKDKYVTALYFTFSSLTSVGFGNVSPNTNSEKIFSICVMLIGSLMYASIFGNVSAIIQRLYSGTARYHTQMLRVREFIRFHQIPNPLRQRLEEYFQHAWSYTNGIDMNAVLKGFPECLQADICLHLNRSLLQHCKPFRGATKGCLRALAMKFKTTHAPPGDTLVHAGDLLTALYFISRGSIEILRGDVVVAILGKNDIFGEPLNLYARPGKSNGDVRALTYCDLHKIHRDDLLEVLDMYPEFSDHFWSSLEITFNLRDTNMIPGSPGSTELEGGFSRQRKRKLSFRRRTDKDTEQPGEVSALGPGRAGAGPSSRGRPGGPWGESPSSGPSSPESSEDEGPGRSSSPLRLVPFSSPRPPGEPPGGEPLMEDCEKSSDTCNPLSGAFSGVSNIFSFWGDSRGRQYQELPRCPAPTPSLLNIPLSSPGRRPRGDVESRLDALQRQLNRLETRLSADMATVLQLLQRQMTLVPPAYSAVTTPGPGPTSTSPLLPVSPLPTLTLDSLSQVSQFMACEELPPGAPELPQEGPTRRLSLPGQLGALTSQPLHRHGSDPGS

| SMILES | Potency |
| --- | --- |
| O=C(O)/C=C/c1ccc(Cn2ccnc2)cc1 | inactive |
| C[N+]1(C)CCCC(OC(=O)C(O)(c2ccccc2)c2ccccc2)C1 (configuration not stated) | inactive |
| CC1(C)S[C@@H]2[C@H](N=CN3CCCCCC3)C(=O)N2[C@H]1C(=O)O | inactive |
| CC[C@H](C)[C@H](N)C(=O)O | inactive |
| CCCCCOC(=O)Nc1nc(=O)n([C@@H]2O[C@H](C)[C@@H](O)[C@H]2O)cc1F | inactive |
| CC1(C)S[C@@H]2[C@H](NC(=O)C(C(=O)O)c3ccccc3)C(=O)N2[C@H]1C(=O)O (some centres not stated) | inactive |
| CC(=O)OCC(=O)[C@@]1(O)CC[C@H]2[C@@H]3CCC4=CC(=O)C=C[C@]4(C)[C@@]3(F)[C@@H](O)C[C@@]21C | inactive |
| C=CCN1C[C@H](C(=O)N(CCCN(C)C)C(=O)NCC)C[C@@H]2c3cccc4[nH]cc(c34)C[C@H]21 | inactive |
| NC(=O)NC1NC(=O)NC1=O (configuration not stated) | inactive |
| CCOC(=O)OC(C)OC(=O)[C@@H]1N2C(=O)[C@@H](NC(=O)[C@H](N)c3ccccc3)[C@H]2SC1(C)C (some centres not stated) | inactive |
| O=c1[nH]c(=O)n([C@H]2C[C@H](O)[C@@H](CO)O2)cc1I | inactive |
| CCN[C@H]1CN(CCCOC)S(=O)(=O)c2sc(S(N)(=O)=O)cc21 | inactive |
| C[C@]1(Cn2ccnn2)[C@H](C(=O)O)N2C(=O)C[C@H]2S1(=O)=O | inactive |
| NC(=O)N[C@@H](CCC(=O)O)C(=O)O | inactive |
| C/C=C/C(=O)N(CC)c1ccccc1C | inactive |
| COC(=O)N/N=C/c1c[n+]([O-])c2ccccc2[n+]1[O-] | inactive |
| C[N+](C)(C)CC(O)CC(=O)[O-] (configuration not stated) | inactive |
| O=C(NCC(O)CO)c1c(I)c(C(=O)NCC(O)CO)c(I)c(N(CCO)C(=O)CO)c1I (configuration not stated) | inactive |
| CC(=O)N(CC(O)CN(C(C)=O)c1c(I)c(C(=O)NCC(O)CO)c(I)c(C(=O)NCC(O)CO)c1I)c1c(I)c(C(=O)NCC(O)CO)c(I)c(C(=O)NCC(O)CO)c1I (configuration not stated) | inactive |

| SMILES | Potency |
| --- | --- |
| CN[C@@H]1[C@H](O)[C@H](NC)[C@H]2O[C@@]3(O)C(=O)C[C@@H](C)O[C@H]3O[C@@H]2[C@H]1O | inactive |
| CN1CC(=O)NC1=N | inactive |
| CO[C@@]1(NC(=O)C(C(=O)O)c2ccc(O)cc2)C(=O)N2C(C(=O)O)=C(CSc3nnnn3C)CO[C@@H]21 (some centres not stated) | inactive |
| CC1(c2ccccc2)OC(C(=O)O)=CC1=O (configuration not stated) | inactive |
| C[n+]1ccccc1/C=N/O | inactive |
| Cc1ccc2c(c1)c1c3n2CCNC3CCC1 (configuration not stated) | inactive |
| O=C(O)[C@@H]1[C@H]2C[C@H]3c4[nH]c5ccccc5c4CCN3C[C@@H]2CC[C@@H]1O | inactive |
| CCOc1ccccc1O[C@H](c1ccccc1)[C@H]1CNCCO1 | inactive |
| O=C(/C=C/c1ccc(O)c(O)c1)O[C@@H]1C[C@@](OC(=O)/C=C/c2ccc(O)c(O)c2)(C(=O)O)C[C@@H](O)[C@@H]1O | inactive |
| CC(C)=CCC[C@@](C)(O)[C@H]1CC=C(C)CC1 | inactive |
| C/C=C1\[C@H]2C=C(C)C[C@]1(N)c1ccc(=O)[nH]c1C2 | inactive |
| COCC(=O)Nc1c(I)c(C(=O)NCC(O)CO)c(I)c(C(=O)N(C)CC(O)CO)c1I (configuration not stated) | inactive |
| COc1ccccc1OCC(O)CO (configuration not stated) | inactive |
| CC(=O)[C@@]1(O)CC[C@H]2[C@@H]3C[C@H](C)C4=CC(=O)C=C[C@]4(C)[C@@]3(F)[C@@H](O)C[C@@]21C | inactive |
| CCOC(=O)[C@H](CCc1ccccc1)N[C@@H](C)C(=O)N1Cc2cc(OC)c(OC)cc2C[C@H]1C(=O)O | inactive |
| CC(=O)N[C@@H](CC(C)C)C(=O)O | inactive |
| CC(=O)N1C[C@H](O)C[C@H]1C(=O)O | inactive |
| CCCNC(C)C(=O)Nc1c(C)csc1C(=O)OC (configuration not stated) | inactive |
